Measurements taken from ChEMBL document CHEMBL1961873, “Compounds: GSK PKIS; Assays: Nanosyn kinase panel” (2012).

Columns and labels:
[1] = target: Ribosomal protein S6 kinase alpha-6 (Homo sapiens) (UniProt Q9UK32); conditions: at 1 µM;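 further: each value is a mean inhibition of RSK4 from a GSK PKIS panel screen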
[2] = target: T1, Serine/threonine-protein kinase Sgk1 (Homo sapiens) (UniProt O00141); conditions: at 0.1 µM
T1 sequence (whole entry): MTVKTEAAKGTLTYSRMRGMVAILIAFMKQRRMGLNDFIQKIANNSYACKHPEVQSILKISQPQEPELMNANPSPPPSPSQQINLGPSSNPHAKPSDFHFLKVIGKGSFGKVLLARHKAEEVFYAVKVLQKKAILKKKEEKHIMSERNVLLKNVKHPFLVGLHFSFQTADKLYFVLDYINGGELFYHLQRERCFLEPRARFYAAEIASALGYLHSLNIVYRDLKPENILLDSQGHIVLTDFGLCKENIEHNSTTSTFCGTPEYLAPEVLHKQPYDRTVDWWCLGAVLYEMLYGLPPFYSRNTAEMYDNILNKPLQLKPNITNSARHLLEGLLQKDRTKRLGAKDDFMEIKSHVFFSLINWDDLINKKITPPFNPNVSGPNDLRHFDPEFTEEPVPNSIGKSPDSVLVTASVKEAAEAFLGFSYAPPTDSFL

[3] = target: T1, Serine/threonine-protein kinase Sgk1 (Homo sapiens); conditions: at 1 µM
[4] = target: T2, Serine/threonine-protein kinase Sgk2 (Homo sapiens) (UniProt Q9HBY8); conditions: at 0.1 µM
T2 sequence (whole entry): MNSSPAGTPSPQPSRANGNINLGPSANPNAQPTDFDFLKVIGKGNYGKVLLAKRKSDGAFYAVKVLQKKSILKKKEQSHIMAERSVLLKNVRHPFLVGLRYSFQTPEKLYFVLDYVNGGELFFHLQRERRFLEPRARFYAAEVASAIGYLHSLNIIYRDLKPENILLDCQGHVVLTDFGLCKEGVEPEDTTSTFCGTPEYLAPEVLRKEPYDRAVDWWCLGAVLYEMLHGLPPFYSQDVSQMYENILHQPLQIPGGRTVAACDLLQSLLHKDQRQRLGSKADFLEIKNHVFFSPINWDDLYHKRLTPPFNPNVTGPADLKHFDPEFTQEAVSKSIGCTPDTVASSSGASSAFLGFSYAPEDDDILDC

[5] = target: T2, Serine/threonine-protein kinase Sgk2 (Homo sapiens); conditions: at 1 µM
[6] = target: T3, Serine/threonine-protein kinase Sgk3 (Homo sapiens) (UniProt Q96BR1); conditions: at 0.1 µM
T3 sequence (whole entry): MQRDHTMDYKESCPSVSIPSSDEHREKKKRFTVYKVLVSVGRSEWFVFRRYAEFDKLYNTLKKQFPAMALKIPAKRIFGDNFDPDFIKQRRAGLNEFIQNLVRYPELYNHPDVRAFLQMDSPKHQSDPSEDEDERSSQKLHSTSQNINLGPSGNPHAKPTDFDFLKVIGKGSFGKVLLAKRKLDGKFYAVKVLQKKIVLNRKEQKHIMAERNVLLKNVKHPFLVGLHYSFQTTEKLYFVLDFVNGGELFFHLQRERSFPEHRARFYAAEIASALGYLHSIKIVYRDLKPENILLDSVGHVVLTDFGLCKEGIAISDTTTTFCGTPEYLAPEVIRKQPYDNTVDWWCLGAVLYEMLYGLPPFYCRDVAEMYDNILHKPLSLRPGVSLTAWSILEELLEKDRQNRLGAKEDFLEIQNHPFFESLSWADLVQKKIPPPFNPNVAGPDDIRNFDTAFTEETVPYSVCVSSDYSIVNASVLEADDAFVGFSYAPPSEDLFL

[7] = target: T3, Serine/threonine-protein kinase Sgk3 (Homo sapiens); conditions: at 1 µM
[8] = target: 5'-AMP-activated protein kinase catalytic subunit alpha-1 (Homo sapiens) (UniProt Q13131); conditions: at 0.1 µM
5'-AMP-activated protein kinase catalytic subunit alpha-1 (Homo sapiens), sequence (Q13131 whole entry, looked up): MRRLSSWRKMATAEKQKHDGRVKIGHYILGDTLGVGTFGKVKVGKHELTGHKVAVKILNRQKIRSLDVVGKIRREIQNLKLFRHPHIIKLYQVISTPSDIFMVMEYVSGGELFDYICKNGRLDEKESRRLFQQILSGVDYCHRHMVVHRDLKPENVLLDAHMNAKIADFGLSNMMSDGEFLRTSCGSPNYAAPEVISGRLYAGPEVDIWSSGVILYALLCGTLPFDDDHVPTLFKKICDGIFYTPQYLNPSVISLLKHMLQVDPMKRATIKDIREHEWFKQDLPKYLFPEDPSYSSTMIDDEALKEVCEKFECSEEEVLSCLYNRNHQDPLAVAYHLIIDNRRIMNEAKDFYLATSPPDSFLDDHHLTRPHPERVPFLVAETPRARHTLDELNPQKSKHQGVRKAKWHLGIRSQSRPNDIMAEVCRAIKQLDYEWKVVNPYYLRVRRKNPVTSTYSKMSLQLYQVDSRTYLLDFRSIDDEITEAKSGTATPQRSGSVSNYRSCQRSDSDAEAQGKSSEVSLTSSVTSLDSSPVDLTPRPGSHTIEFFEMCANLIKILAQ

[9] = target: 5'-AMP-activated protein kinase catalytic subunit alpha-1 (Homo sapiens) (UniProt Q13131); conditions: at 1 µM
[10] = target: 5'-AMP-activated protein kinase catalytic subunit alpha-2 (Homo sapiens) (UniProt P54646); conditions: at 0.1 µM
5'-AMP-activated protein kinase catalytic subunit alpha-2 (Homo sapiens), sequence (P54646 whole entry, looked up): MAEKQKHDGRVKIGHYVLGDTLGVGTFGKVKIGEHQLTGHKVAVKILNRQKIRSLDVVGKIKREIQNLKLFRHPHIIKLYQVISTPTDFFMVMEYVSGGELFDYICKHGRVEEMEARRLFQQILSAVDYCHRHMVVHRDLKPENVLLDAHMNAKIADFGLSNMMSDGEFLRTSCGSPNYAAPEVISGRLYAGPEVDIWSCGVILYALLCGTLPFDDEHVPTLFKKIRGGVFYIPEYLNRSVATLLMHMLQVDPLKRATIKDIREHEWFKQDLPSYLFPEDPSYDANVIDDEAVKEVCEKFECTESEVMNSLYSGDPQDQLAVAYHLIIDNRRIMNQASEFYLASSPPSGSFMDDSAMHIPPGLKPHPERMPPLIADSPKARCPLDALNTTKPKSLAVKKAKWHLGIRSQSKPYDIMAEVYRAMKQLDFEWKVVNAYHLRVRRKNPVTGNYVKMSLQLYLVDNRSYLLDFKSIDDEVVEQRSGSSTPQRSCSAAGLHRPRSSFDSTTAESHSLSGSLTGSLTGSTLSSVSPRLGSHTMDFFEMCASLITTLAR

[11] = target: 5'-AMP-activated protein kinase catalytic subunit alpha-2 (Homo sapiens) (UniProt P54646); conditions: at 1 µM
[12] = target: T4, NUAK family SNF1-like kinase 1 (Homo sapiens) (UniProt O60285); conditions: at 0.1 µM
T4 sequence (whole entry): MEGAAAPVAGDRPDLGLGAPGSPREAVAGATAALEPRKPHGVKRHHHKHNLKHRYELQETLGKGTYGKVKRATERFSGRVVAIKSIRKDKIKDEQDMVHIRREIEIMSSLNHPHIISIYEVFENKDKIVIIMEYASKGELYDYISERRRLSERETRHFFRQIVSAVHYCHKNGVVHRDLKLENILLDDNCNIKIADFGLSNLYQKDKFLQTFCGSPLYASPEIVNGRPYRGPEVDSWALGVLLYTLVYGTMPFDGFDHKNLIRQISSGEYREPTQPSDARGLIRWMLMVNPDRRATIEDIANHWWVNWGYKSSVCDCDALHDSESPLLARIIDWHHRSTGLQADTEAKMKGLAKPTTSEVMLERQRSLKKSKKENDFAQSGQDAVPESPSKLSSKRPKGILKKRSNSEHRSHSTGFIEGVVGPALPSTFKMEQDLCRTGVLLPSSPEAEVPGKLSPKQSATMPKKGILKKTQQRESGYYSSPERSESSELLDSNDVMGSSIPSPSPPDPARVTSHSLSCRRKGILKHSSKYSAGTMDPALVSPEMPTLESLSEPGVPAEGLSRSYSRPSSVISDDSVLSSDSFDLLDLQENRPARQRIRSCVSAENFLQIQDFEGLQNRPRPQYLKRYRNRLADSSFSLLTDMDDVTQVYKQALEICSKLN

[13] = target: T4, NUAK family SNF1-like kinase 1 (Homo sapiens); conditions: at 1 µM
[14] = target: T5, Serine/threonine-protein kinase BRSK1 (Homo sapiens) (UniProt Q8TDC3); conditions: at 0.1 µM
T5 sequence (whole entry): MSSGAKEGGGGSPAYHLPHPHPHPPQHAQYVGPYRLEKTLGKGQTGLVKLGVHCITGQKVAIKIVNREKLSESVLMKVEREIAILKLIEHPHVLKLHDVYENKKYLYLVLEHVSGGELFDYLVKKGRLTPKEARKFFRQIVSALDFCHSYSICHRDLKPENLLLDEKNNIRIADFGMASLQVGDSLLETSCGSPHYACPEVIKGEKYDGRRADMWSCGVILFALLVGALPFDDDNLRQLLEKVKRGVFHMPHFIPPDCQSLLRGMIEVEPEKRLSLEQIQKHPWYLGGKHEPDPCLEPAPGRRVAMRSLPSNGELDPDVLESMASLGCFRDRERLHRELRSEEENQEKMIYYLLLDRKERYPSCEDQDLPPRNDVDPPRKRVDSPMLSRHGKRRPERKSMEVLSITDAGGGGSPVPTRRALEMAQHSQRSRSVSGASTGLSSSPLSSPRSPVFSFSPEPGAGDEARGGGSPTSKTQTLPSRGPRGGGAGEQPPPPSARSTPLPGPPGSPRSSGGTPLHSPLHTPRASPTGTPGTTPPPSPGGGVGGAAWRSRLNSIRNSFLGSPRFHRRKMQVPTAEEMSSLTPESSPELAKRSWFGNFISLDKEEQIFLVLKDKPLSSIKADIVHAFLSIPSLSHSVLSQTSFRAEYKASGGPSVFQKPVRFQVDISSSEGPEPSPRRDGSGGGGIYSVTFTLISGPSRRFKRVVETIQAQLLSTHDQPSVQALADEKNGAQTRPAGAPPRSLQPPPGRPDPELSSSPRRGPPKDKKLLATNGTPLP

[15] = target: T5, Serine/threonine-protein kinase BRSK1 (Homo sapiens); conditions: at 1 µM
[16] = target: T6, Serine/threonine-protein kinase BRSK2 (Homo sapiens) (UniProt Q8IWQ3); conditions: at 0.1 µM
T6 sequence (whole entry): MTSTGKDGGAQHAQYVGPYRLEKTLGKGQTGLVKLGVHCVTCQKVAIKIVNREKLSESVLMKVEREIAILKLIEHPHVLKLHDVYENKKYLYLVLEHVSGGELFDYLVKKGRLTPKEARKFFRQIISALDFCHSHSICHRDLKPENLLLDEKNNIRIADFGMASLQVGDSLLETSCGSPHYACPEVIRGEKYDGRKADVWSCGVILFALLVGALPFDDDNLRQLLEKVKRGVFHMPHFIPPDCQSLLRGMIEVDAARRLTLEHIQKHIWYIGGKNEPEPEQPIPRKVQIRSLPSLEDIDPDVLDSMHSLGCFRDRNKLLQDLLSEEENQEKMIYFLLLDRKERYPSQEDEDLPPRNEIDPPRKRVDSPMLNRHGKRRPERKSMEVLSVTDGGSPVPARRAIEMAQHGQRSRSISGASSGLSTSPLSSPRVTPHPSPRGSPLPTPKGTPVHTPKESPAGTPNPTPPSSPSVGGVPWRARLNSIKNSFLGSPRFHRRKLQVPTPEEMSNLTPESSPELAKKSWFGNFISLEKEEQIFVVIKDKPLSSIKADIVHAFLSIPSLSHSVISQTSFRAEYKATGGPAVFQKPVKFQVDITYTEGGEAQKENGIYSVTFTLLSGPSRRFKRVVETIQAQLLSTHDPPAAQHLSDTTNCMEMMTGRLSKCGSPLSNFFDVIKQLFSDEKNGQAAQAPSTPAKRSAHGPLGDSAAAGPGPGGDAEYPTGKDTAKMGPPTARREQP

[17] = target: T6, Serine/threonine-protein kinase BRSK2 (Homo sapiens); conditions: at 1 µM
[18] = target: Calcium/calmodulin-dependent protein kinase type 1D (Homo sapiens) (UniProt Q8IU85); conditions: at 0.1 µM
Calcium/calmodulin-dependent protein kinase type 1D (Homo sapiens), sequence (Q8IU85 whole entry, looked up): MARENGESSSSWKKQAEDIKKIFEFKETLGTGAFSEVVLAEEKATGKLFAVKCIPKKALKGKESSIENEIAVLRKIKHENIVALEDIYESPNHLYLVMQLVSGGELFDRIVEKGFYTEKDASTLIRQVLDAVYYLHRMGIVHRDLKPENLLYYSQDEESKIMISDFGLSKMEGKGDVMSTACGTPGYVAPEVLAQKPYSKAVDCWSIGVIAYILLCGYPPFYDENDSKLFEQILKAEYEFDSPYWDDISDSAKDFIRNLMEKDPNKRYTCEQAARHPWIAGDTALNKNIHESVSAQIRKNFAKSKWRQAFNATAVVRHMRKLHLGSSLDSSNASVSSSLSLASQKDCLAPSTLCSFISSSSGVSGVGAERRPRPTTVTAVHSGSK

[19] = target: Calcium/calmodulin-dependent protein kinase type 1D (Homo sapiens) (UniProt Q8IU85); conditions: at 1 µM
[20] = target: Calcium/calmodulin-dependent protein kinase type II subunit alpha (Homo sapiens) (UniProt Q9UQM7); conditions: at 0.1 µM;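 further: reported values are averages (mean inhibition of CAMK2A)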
Calcium/calmodulin-dependent protein kinase type II subunit alpha (Homo sapiens), sequence (Q9UQM7 whole entry): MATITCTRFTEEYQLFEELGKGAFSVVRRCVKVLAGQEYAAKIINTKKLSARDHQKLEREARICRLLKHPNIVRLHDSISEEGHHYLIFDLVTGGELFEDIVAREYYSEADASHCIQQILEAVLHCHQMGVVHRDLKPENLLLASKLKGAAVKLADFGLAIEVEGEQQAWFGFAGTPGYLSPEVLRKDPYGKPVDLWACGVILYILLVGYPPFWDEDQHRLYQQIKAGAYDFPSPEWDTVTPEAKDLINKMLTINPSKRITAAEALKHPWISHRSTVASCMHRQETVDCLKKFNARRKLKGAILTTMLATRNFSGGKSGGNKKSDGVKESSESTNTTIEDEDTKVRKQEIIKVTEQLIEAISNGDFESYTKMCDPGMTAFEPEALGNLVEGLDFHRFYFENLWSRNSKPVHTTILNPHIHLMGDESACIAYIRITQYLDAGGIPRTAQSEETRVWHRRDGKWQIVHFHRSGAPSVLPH

Ribosomal protein S6 kinase alpha-6 (Homo sapiens), sequence (Q9UK32 whole entry): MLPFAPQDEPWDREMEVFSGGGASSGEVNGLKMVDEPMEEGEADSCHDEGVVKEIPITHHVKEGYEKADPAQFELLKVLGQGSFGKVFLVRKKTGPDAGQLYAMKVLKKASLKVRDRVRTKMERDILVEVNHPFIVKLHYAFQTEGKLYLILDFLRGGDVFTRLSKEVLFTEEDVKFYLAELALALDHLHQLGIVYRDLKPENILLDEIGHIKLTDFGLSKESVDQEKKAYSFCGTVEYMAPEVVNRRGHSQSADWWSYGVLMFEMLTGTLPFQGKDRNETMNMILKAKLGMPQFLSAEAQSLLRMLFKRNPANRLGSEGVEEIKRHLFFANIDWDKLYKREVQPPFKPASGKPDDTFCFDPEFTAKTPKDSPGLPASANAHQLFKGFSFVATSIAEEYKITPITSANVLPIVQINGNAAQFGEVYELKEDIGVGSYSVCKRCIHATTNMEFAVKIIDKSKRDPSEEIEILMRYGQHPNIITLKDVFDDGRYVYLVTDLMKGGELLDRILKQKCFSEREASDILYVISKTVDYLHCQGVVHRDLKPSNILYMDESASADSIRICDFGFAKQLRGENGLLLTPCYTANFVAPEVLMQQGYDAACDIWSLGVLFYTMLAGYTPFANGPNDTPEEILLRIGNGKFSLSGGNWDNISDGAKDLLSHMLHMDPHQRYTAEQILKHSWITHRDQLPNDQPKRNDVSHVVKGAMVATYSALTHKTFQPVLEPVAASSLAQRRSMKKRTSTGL

SMILES	inhibition [1]	inhibition [2]	inhibition [3]	inhibition [4]	inhibition [5]	inhibition [6]	inhibition [7]	inhibition [8]	inhibition [9]	inhibition [10]	inhibition [11]	inhibition [12]	inhibition [13]	inhibition [14]	inhibition [15]	inhibition [16]	inhibition [17]	inhibition [18]	inhibition [19]	inhibition [20]
COc1cc(N2CCN(C(C)C)CC2)ccc1Nc1nc(Nc2cccc3ncccc23)c2cc[nH]c2n1	2.88%	1.18%	-0.91%	-3.32%	-0.85%	0.42%	0.55%	0.27%	0.86%	0.57%	0.77%	13.2%	47.5%	-0.07%	0.86%	-0.35%	-0.59%	1.82%	17.8%	-2.58%
CCS(=O)(=O)c1ccc(OC)c(Nc2ncc(-c3cccc(C(C)=O)c3)o2)c1	2.13%	0.32%	5.11%	2.27%	3.41%	1.59%	2.93%	2.21%	4.72%	-0.37%	3.65%	2.25%	4.46%	-0.38%	3.68%	1.58%	4.09%	0.3%	-0.69%	2.75%
CNC(=O)c1sc(-n2cnc3cc(OC)c(OC)cc32)cc1OCc1ccccc1C(F)(F)F	1.47%	2.16%	1.23%	0.8%	2.63%	3.8%	1.89%	3.22%	4.14%	0.14%	-1.59%	0.7%	6.22%	0.35%	4.45%	4.29%	4.88%	0.71%	-0.22%	2.98%
